Laboratory results published in PubChem BioAssay AID624330 (Southern Research Specialized Biocontainment Screening …, 2012).
Among all 340,000 compounds or so, about 2,100 (0.62%) were called active.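 Rule for the calls: active = first-screen hits whose inhibition reached a set limit at any dose in the follow-up dose series; inconclusive = inhibition above the set first-screen limit but never retested; inactive = the rest.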 A selection follows. Results with a measured potency or affinity are listed apart.

Biological target: Rac GTPase-activating protein 1 (Homo sapiens) (UniProt Q9H0H5)
Sequence (Q9H0H5 whole entry, looked up): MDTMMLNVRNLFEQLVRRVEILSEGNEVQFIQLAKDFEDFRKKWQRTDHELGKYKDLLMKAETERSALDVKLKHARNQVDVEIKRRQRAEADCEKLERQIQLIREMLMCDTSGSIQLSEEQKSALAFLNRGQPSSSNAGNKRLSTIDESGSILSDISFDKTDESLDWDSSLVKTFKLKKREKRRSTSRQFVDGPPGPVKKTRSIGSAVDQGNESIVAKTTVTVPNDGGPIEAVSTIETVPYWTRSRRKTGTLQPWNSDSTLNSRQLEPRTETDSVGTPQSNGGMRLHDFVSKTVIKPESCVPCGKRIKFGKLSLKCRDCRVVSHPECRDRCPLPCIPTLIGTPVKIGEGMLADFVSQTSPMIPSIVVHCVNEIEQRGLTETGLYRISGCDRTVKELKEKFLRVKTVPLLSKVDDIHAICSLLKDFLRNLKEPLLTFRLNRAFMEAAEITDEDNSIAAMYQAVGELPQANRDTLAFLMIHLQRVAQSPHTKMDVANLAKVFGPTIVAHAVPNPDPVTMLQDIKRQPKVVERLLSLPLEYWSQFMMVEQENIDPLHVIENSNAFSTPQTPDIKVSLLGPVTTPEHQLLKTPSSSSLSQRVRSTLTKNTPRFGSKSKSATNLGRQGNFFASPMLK
Assay: blockers of MgcRacGAP-driven Rac1 GTP hydrolysis – biochemical, ADP Hunter fluorescence, primary and confirmatory, confirmation (AID 624330);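 note: fluorescence reports GDP produced by GAP-driven GTP hydrolysis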
Settings: MgcRacGAP-stimulated Rac1 GTP hydrolysis, at 30 µM, active compounds read high, GST-tagged Rac1 F28L mutant substrate

inhibition, inactive:
Cc1cc(C)c(OCCOCCN(C)C)c(Br)c1 12.7%
CC(C)(C)[C@@H]1C=C(C(N)=O)O[C@H](OCCCCO)C1 4.43%
CN(C(=O)CN1C(=O)NC(C)(c2cccc(Br)c2)C1=O)C1CCCCC1 (stereo not given) 6.93%
COc1ccc2nc(SCCOC(=O)Nc3ccc(Cl)cc3)nc(C)c2c1 9.72%
CC1=C(C(=O)NC2CC(C)(C)Cc3c2cnn3-c2cccc(F)c2)OCCO1 (stereo not given) -2.86%
CCC(C(=O)Nc1cc(C)nn1-c1nc(C)cc(C)n1)c1ccccc1 (stereo not given) 13.7%
O=C1NN(c2ccccc2)C(=O)/C1=C\c1ccccc1 21.7%
COc1cccc(/C=C2/C(=O)NN(c3ccc(Br)cc3)C2=O)c1O 13.4%
O=C1NN(c2cccc(Br)c2)C(=O)/C1=C\c1ccc(O)cc1 14.5%
O=C1NN(c2ccccc2)C(=O)C1=Cc1ccccc1 13.7%
CCC1CCCCN1C(=O)CCS(=O)(=O)c1ccc2c(c1)CCN2C(C)=O (stereo not given) 8.33%
CCOc1ccc(N(CC(=O)Nc2ccccc2OC)S(C)(=O)=O)cc1 9.6%
C/C(=N\NC(=O)OC(C)(C)C)c1ccccc1Br -4.8%
CCCc1cc(=O)[nH]c(SCC(=O)N2CCCCCC2)n1 2.49%
COc1ccc(N2CCN(C(=O)CCS(=O)(=O)c3cccc4nsnc34)CC2)cc1 28%
Cn1nnnc1SCC(=O)Nc1cc(S(=O)(=O)N2CCCC2)ccc1Cl 4.66%
CC(/C=N/n1cnnc1)=C\c1ccccc1 3.71%
CC(=C/c1ccccc1)/C=N/n1cnnc1 -1.27%
CC(/C=N/n1c(-c2ccccc2)n[nH]c1=S)=C\c1ccco1 24.1%
CC(=C/c1ccccc1)/C=N/n1c(C)n[nH]c1=S 15.2%
CC(=O)Nc1ccc(S(=O)(=O)NNC(=O)c2cccc([N+](=O)[O-])c2)cc1 5.98%
COc1ccccc1NC(=O)CCC(=O)c1ccc(-c2ccccc2)cc1 -5.2%
CCc1ccc(NC(=O)C(=O)NCCOc2ccccc2Cl)cc1 -2.71%
Cc1ccccc1C(=O)c1cccn1CC(=O)NC1CCCC(C)C1C (stereo not given) -36.1%
NC(=O)C1(N2CCCCC2)CCN(Cc2ccc(Br)cc2)CC1 -3.42%
Cc1ccc(OCCOCCN2CCCC2)c(Br)c1 31.4%
Cc1cc(C)c(OCCOCCN2CCN(C)CC2)c(Cl)c1 22.7%
Cc1ccc(C(C)(C)C)c(OCCOCCN2CCCC2)c1 24.1%
CC1CCN(CCOCCOc2ccc(Br)cc2Cl)CC1 5.16%
CC(C)(C)c1ccccc1OCCOCCN1CCCCCC1 -5.46%
CC1CCCN(CCOCCOc2ccc(Br)cc2Cl)C1 (stereo not given) 30.6%
Cc1cc(Cl)c(OCCOCCN2CCC(C)CC2)c(Br)c1 21.9%
Clc1cc(Br)ccc1OCCN1CCOCC1 24.7%
Cc1cccc(/C(N)=N/OC(=O)Cc2cccs2)c1 2.9%
Cn1c(=O)c2c(nc(Oc3ccc(-c4ccccc4)cc3)n2C)n(C)c1=O 12.2%
COc1ccc(C(=O)Oc2c(OC)cc(C(=S)N3CCOCC3)cc2OC)cc1 4.31%
Cc1cc(Br)ccc1OCCCCN1CCC(C)CC1 9.17%
Cc1ccc(OCCCCN2CCC(C)CC2)c(Br)c1 17%
C[C@@H]1CN([C@@H](C)CO)C(=O)CCCn2nncc2CO[C@@H]1CN(C)S(C)(=O)=O 12%
COCc1ccc(C(=O)N2CCCCC2C(=O)Nc2ccc(-n3nc(C)cc3C)cc2)o1 (stereo not given) 7.88%
O=C(NCCCNC(=O)c1ccco1)c1ccc(Cl)c(Cl)c1 0%
COc1ccc(N=CC2=C(O)CCCC2=O)cc1 13.3%
O=C1CC(c2ccccc2)CC(O)=C1C=Nc1ccc(Cl)cc1 (stereo not given) 2.18%
CCOc1ccc(N=CC2=C(O)CC(C)(C)CC2=O)cc1 6.9%
COc1ccc(N=CC2=C(O)CC(C)(C)CC2=O)cc1 9.7%
O=C1CC(c2ccccc2)CC(O)=C1C=Nc1ccccc1O (stereo not given) 4.93%
CC1(C)CC(=O)C(C=Nc2ccccc2)=C(O)C1 2.7%
CC1(C)CC(=O)C(C=Nc2ccncc2)=C(O)C1 6.33%
O=C1CCCC(O)=C1C=Nc1cccc(C(F)(F)F)c1 11.5%
Cc1ccc(CN2CCN(/N=C/c3ccc(C)s3)CC2)c(C)c1 4.97%
COc1ccc(Nc2nnc(SCC(=O)NC3CCS(=O)(=O)C3)s2)cc1 (stereo not given) 4.04%
O=C(CN1C(=O)NC2(CCCCCC2)C1=O)N1CCN(S(=O)(=O)c2ccccc2)CC1 0.28%
CC(=O)NC1C(=O)N(CC(C)C)c2ccccc21 (stereo not given) 4.92%
CCCc1ccc2c(N)c(C#N)sc2n1 1.65%
Cc1ccccc1C(=O)N(CC(=O)Nc1sc(C)c(C)c1C(N)=O)C1CCCC1 -20.9%
CCOc1ccc(NC(=O)N(CCC(C)C)C2CCN(C(C)=O)CC2)cc1 4.34%
Nc1ccc2c3c(cccc13)C(=O)N(c1ccccc1)C2=O 5.87%
CCN1C(=O)c2cccc3c(N)ccc(c23)C1=O 7.37%
Cc1ncoc1C(=O)N1CCCC(C(=O)Nc2cccc(-c3ccc(F)cc3)c2)C1 (stereo not given) -3.84%
CCCc1cc(C(=O)OC)c2ccccc2n1 5.2%
O=C(COC(=O)C1CCC(=O)N1)Nc1ccc(Br)cc1 (stereo not given) 15.9%
COc1ccc(CCNC(C(=O)Nc2cc(C)cc(C)c2)c2ccccc2)cc1 (stereo not given) 2.32%
Cc1cc(C)cc(NC(=O)C(NCC2CCCO2)c2ccccc2)c1 (stereo not given) 20.5%
CCC1(C)CC(CCN(Cc2ccco2)C(C)=O)(c2ccccc2)CCO1 (stereo not given) 6.02%
CCOC(=O)N1CCC(N2C(=O)c3ccc(C(=O)NCc4ccc(F)cc4)cc3C2=O)CC1 -5.85%
